Measurements as given in the supplement of paper PMC6555819.

Legend:
Assay in all cases: PBM binding z-score (relative to random genomic background probes); higher = stronger binding; sequences stand for … in GC…GCGATTGACAGCGTAGAATGAAGG
[1] = test system: FXR:RXRa (NR concentration 270 nM, RXRa partner concentration 90 nM)
How it was run: (§1)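 Ligand-free nuclear receptor dimers were applied to custom Agilent 4×180K protein-binding microarrays whose double-stranded probes carried direct-repeat seeds, single-nucleotide variants, half-site ablations and random human genomic background sequences in 34-nt variable regions. Incubation lasted 1 h. Binding z-scores were computed against the random background probes from regression-normalized fluorescence.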

[2] = test system: LXRa:RXRa (NR concentration 270 nM, RXRa partner concentration 90 nM)
How it was run: as §1

[3] = test system: LXRa homodimer (NR concentration 270 nM)
How it was run: as §1

[4] = test system: LXRb:RXRa (NR concentration 270 nM, RXRa partner concentration 90 nM)
How it was run: as §1

[5] = test system: LXRb homodimer (NR concentration 270 nM)
How it was run: as §1

[6] = test system: PPARa:RXRa (NR concentration 270 nM, RXRa partner concentration 90 nM)
How it was run: as §1

[7] = test system: PPARg:RXRa (NR concentration 180 nM, RXRa partner concentration 90 nM)
How it was run: as §1

[8] = test system: PPARg:RXRa 270nM:90nM, anti-RXR (NR concentration 270 nM, RXRa partner concentration 90 nM)
How it was run: as §1

[9] = test system: PPARg:RXRa 30nM:10nM, anti-RXR (NR concentration 30 nM, RXRa partner concentration 10 nM)
How it was run: as §1

[10] = test system: PPARg:RXRa 90nM:30nM, anti-RXR (NR concentration 90 nM, RXRa partner concentration 30 nM)
How it was run: as §1

[11] = test system: PPARg:RXRa DBDmut IVT, anti-RXR (DBD mutation: RXRa K156A/R161A, NR concentration 270 nM, RXRa partner concentration 90 nM)
How it was run: as §1

[12] = test system: PPARg:RXRa IVT, anti-PPARg (NR concentration 270 nM, RXRa partner concentration 90 nM)
How it was run: as §1

[13] = test system: PPARg DBDmut:RXRa IVT, anti-PPARg (DBD mutation: PPARg1 K132A/R137A, NR concentration 270 nM, RXRa partner concentration 90 nM)
How it was run: as §1

[14] = test system: PPARg DBDmut IVT, anti-PPARg (DBD mutation: PPARg1 K132A/R137A, NR concentration 270 nM)
How it was run: as §1

[15] = test system: PPARg homodimer (NR concentration 180 nM)
How it was run: as §1

[16] = test system: PXR:RXRa (NR concentration 270 nM, RXRa partner concentration 90 nM)
How it was run: as §1

[17] = test system: PXR homodimer (NR concentration 270 nM)
How it was run: as §1

[18] = test system: RARa:RXR (NR concentration 270 nM, RXRa partner concentration 90 nM)
How it was run: as §1

[19] = test system: RARa homodimer (NR concentration 270 nM)
How it was run: as §1

[20] = test system: RARb:RXRa (NR concentration 270 nM, RXRa partner concentration 90 nM)
How it was run: as §1

Sequence | PBM binding z-score [1] | PBM binding z-score [2] | PBM binding z-score [3] | PBM binding z-score [4] | PBM binding z-score [5] | PBM binding z-score [6] | PBM binding z-score [7] | PBM binding z-score [8] | PBM binding z-score [9] | PBM binding z-score [10] | PBM binding z-score [11] | PBM binding z-score [12] | PBM binding z-score [13] | PBM binding z-score [14] | PBM binding z-score [15] | PBM binding z-score [16] | PBM binding z-score [17] | PBM binding z-score [18] | PBM binding z-score [19] | PBM binding z-score [20]
CCTACTGGGTCAAAAAGGTCATTGATGCCGATAA | 5.59 | 5.57 | 4.15 | 5.29 | 1.01 | 5.73 | 7 | 6.52 | 4.03 | 5.73 | 5.6 | 6.85 | 0.701 | -0.419 | 4.23 | 6.02 | 9.56 | 6.15 | 2.31 | 4.66
CCTGCTAGGTCAGTGGTCAGCTAAAGCAGCTCGC | 0.953 | 0.472 | -0.482 | 0.299 | -0.638 | 1.39 | 1.53 | 2.58 | 0.178 | 1.59 | 3.16 | 2.76 | -1.08 | -1.65 | 0.944 | -0.0429 | -0.667 | 0.509 | -0.82 | 3.42
ACTCTGAGGACAAAGGTCAGAGCTACGCCAGTGA | 4.52 | 4.08 | 1.44 | 3.34 | 0.531 | 4.76 | 7.44 | 7 | 5.4 | 6.74 | 1.18 | 4.01 | 0.601 | 0.00649 | 3.26 | 3.74 | 0.395 | 5.19 | 0.924 | 4.47
ATATGTAGGTTCGCTGGGGTCATTCAGACTAGGC | 4.11 | 3.93 | 1.89 | 4.28 | 1.4 | 4.69 | 2.95 | 3.83 | 1.2 | 2.91 | 3.5 | 3.76 | 1.92 | 1.5 | 2.78 | 6.18 | 12.4 | 6.02 | 1.12 | 2.72
CGTCCAAGGTTAGAGAGGTCAGTGAATGCCGAGT | 2.67 | 3.01 | 1.94 | 2.48 | -0.312 | 3.11 | 0.589 | 1.66 | -0.029 | 0.655 | 0.939 | 1.57 | -1.21 | -1.38 | 2.67 | 4.07 | 7.59 | 3.61 | 1.11 | 3.66
GCTATTAGTTGAAAGGGCAACCGGATGATTCTCG | 0.785 | 0.839 | 0.362 | 0.759 | -0.334 | 2.31 | 2.78 | 4.56 | 2.87 | 4.49 | 0.432 | 0.892 | 0.0968 | -0.308 | 1.33 | 0.775 | 0.0713 | 1.37 | 1.05 | 2.1
CCTAGCAGGCCAGTCTGGGTCACTCAAGGCTTGA | 0.876 | 0.686 | -0.81 | 0.487 | -1.44 | 2.13 | -0.179 | 0.439 | -1.1 | 0.0493 | 1.92 | 2.62 | -1.53 | -2.16 | -0.0647 | 0.811 | -0.718 | 1.45 | -1.53 | 1.42
GCGACTGGGGCAAAGCAGGTTAGCATAAGGTTGG | 0.494 | -0.573 | -0.598 | -0.43 | -1.24 | 0.977 | 1.14 | 0.948 | -0.509 | 0.412 | 4.21 | 3.26 | -0.633 | -1.6 | -0.037 | -0.216 | -0.676 | 0.00756 | -0.55 | 0.773
TCTCGGAGGACACGAGGGTCAGAGCTTTCCAGAG | 0.856 | 0.365 | -0.438 | 0.47 | -1.32 | 1.46 | 0.145 | 1.07 | 1.75 | 1.17 | 1.25 | 0.292 | -0.358 | -0.909 | 0.294 | 0.835 | -0.16 | 1.46 | -0.665 | 2.38
CGAACTAGGTCATCCTGGACAGTGAATACATTGA | 4.25 | 2.46 | 0.715 | 2.21 | 0.266 | 4.76 | 7.88 | 6.36 | 3.97 | 5.92 | 8.23 | 8.04 | 1.58 | 0.831 | 1.83 | 1.3 | -0.0548 | 2.02 | 0.627 | 3.58
ACTATTAGTTGAGACGAGGGAAACCGATAGGTTG | 0.194 | 0.0182 | -0.36 | -0.399 | -0.0748 | -0.349 | 0.531 | -0.165 | 0.215 | 0.291 | 0.0625 | -0.339 | 0.706 | 0.394 | 0.465 | -0.464 | -0.0777 | 0.0368 | 0.655 | -0.193
CGTCCAAGGTCAGCAGGTCAGTAAAAGCGACGTG | 5.97 | 4.07 | 0.614 | 3.22 | -0.235 | 4.9 | 3.97 | 4.43 | 1.37 | 2.87 | 2.72 | 3.62 | 0.159 | -0.726 | 3.33 | 3.43 | 0.607 | 4.46 | 0.549 | 5.51
ATATGTAGGTTATCGGGTCAATCAGTTTGCGCAT | 3.33 | 3.31 | 1.36 | 2.99 | 1.1 | 4.99 | 7.6 | 6.41 | 3.84 | 5.93 | 7.94 | 7.57 | 3.15 | 2.14 | 2.33 | 3.64 | 3.23 | 4.04 | 1.3 | 2.86
ATATGTAGGTTTCATCCGGGTCATTCAGGCTATG | 1.4 | 1.72 | 0.315 | 2.07 | 0.658 | 3.09 | 2.23 | 2.17 | 0.721 | 1.43 | 4.9 | 4.69 | 1.71 | 1.7 | 1.33 | 2.86 | 2.28 | 2.55 | 0.582 | 1.43
